# PubChem BioAssay AID1531 (NMMLSC, 2009)
# Where “and” joins values, the source holds several entries; their conditions need not be identical. Identical values can stand only once. Hit rate of the full screen: of about 290,000 compounds, about 3,300 (1.1%) were called active. This is one part of a sample in which actives are shown more often than they occur. Cut-off read from the data, not from the text of the source: active = binding response below about 67% or above about 130%; inconclusive = no clear call, values can overlap the other calls; inactive = in between.
# Biological target: Mitogen-activated protein kinase kinase kinase 2 (Homo sapiens) (UniProt Q9Y2U5)
# Experiment: modulators of MEK5 binding to wildtype MEKK2, primary screen, biochemical, multiplex bead flow cytometry, Alexa488-MEK5 (AID 1531)
# Conditions: Alexa488-MEK5 binding to MEKK2 WT, at 10 µM, actives lie on both sides
row,Structure (SMILES),binding response (% of control)
1,CCN(CC(=O)NCC(=O)Nc1cccc(C)c1C)Cc1ccccc1,103% (inactive)
2,CN(Cc1ccco1)S(=O)(=O)c1nnc(NC(=O)c2ccccc2)s1,96% (inactive)
3,COc1ccccc1OCCNCC(O)COc1cccc2[nH]c3ccccc3c12 (configuration not stated),166% (active) and 155% (active) and 213% (active)
4,CCC(Cc1ccccc1)NS(=O)(=O)c1ccc2c(c1)NC(=O)CS2 (configuration not stated),102% (inactive)
5,CCc1cccc(C)c1NC(=S)N(CCCN1CCN(C)CC1)Cc1cccs1,100% (inactive)
6,COc1ccc(-c2[nH]ncc2CN(C)Cc2cc(C)[nH]n2)c(F)c1,83% (inactive)
7,COC(C[C@@H](O)C[C@H](O)[C@H](C)OCc1ccccc1)OC,92% (inactive)
8,c1csc(-c2nc(-c3ccncc3)no2)c1,94% (inactive)
9,CC(C)(C)c1nnc(NC(=O)C2c3ccccc3Oc3ccccc32)s1,39% [inhibitor] (active)
10,O=C(CSc1nc2nccnc2c(=O)n1Cc1cccs1)Nc1ccccc1F,90% (inactive)
11,CC1CCN(c2ccc([N+](=O)[O-])cc2C(N)=O)CC1,95% (inactive)
12,CNC(C)C#Cc1ccc2sc3cc(OC)c(OC)cc3c(=O)c2c1 (configuration not stated),136% (active)
13,Cc1ccc2c(C)c(C(=O)N(C)Cc3ccncn3)oc2c1C,98% (inactive)
14,CCc1ccc2nc(N(CCCN(C)C)C(=O)c3ccc4c(c3)OCCO4)sc2c1,116% (inactive)
15,COc1ccc(S(=O)(=O)N2CCOCC2)cc1C(=O)NC1CCCCC1,104% (inactive)
16,N#Cc1c(Cl)nc(-c2cccnc2)nc1-c1ccccc1,106% (inactive)
17,O=C(Nc1ccc(C(=O)N2CCOCC2)cc1)Nc1cccc(C(F)(F)F)c1,102% (inactive)
18,CC(C)(c1ccccc1)c1ccc(OCCN2CCCC2)cc1,119% (inactive)
19,O=C(Nc1cccc(Cl)c1)c1cc(S(=O)(=O)N2CCCCC2)c[nH]1,100% (inactive)
20,O=C(Nc1c2c(nn1-c1cccc(Cl)c1)CS(=O)(=O)C2)c1cccs1,81% (inactive)
21,O=C(NCc1ccccc1Cl)C1CCN(c2ncnc3c2nc2n3CCCCC2)CC1,102% (inactive)
22,O=C(COc1ccc2ccc(=O)oc2c1)NCC(O)c1ccccc1 (configuration not stated),104% (inactive)
23,COc1cc(Br)c(-c2sc(Nc3ccccc3)n[n+]2-c2ccccc2)cc1OC,152% (active)
24,Cc1ccc2c(C)c(C(=O)N3CCN(c4ccncc4)CC3)oc2c1C,159% (active)
25,Cc1cccc(N2CCN(C(=O)COCc3cc(-c4ccc5c(c4)OCO5)on3)CC2)c1C,100% (inactive)

row,Structure (SMILES),binding response (% of control)
1,CS(=O)(=O)Nc1cccc(C2=NN(S(=O)(=O)c3ccccc3)C(c3cccs3)C2)c1 (configuration not stated),94% (inactive)
2,O=C1CC2(CCCC2)Oc2ccc(Cl)cc21,109% (inactive)
3,COc1cccc(CNC(=O)C2CC(=O)N(C3CCCCCCC3)C2)c1 (configuration not stated),94% (inactive)
4,O=C(CSc1ccc(-c2ccc(Br)cc2)nn1)NCC1CCCO1 (configuration not stated),107% (inactive)
5,Cc1nc(-c2ccccc2)sc1C1(C)CC(c2cccnc2)=NO1 (configuration not stated),101% (inactive)
6,Cc1[nH]c2ccccc2c1/C=N/NC(=O)CNC(=O)c1ccc2c(c1)OCO2,100% (inactive)
7,Cc1cccc(OCC(=O)NCC(=O)N/N=C/c2ccc(N(C)C)cc2)c1,106% (inactive)
8,CC(C)c1ccc(C(=O)NCCCc2ccccc2)cc1,2% [inhibitor] (active)
9,O=C(NCc1ccncc1)NC12CC3CC(CC(C3)C1)C2,87% (inactive)
10,COCCCNC(=O)/C=C/c1ccc(OCc2c(F)cccc2Cl)cc1,106% (inactive)
11,Cc1ccc(SCC(=O)NNC(=O)c2ccc(S(C)(=O)=O)cc2)cc1,102% (inactive)
12,CC(=O)Nc1ccc(NC(=O)COc2ccc(-c3ccccc3)cc2)cc1,97% (inactive)
13,Cc1ccc(NC(=S)N(CCCN2CCCC2)Cc2cccn2Cc2ccc(Cl)cc2)cc1,181% (active)
14,CCOc1ccccc1C1CC(c2cccc(NS(C)(=O)=O)c2)=NN1C(=O)c1ccccc1 (configuration not stated),100% (inactive)
15,CN(C)Cc1c(O)ccc2c(=O)c(-c3ccccc3Cl)coc12,112% (inactive)
16,Cc1c(C)c2c(OCC(=O)NCCCO)cc3c(c2oc1=O)CCC(C)(C)O3,99% (inactive)
17,Cc1ccc2c(c1)N(CC(=O)NCCc1ccc(Cl)cc1)C(=O)c1cccnc1O2,98% (inactive)
18,CCOC(=O)C(Cc1ccc(N)cc1)N1C(=O)c2ccccc2C1=O (configuration not stated),106% (inactive)
19,Cc1c(NC(=O)Nc2cccc([N+](=O)[O-])c2)c(=O)n(-c2ccccc2)n1C,103% (inactive)
20,O=C(NC1CCCC1)C1CCN(C(=O)Nc2cccc(Cl)c2)CC1,110% (inactive)
21,O=C(NC1CC1)C1=C[C@H](c2coc3ccccc3c2=O)C[C@H](OCCCCO)O1,108% (inactive)
22,CCOC(=O)Nc1ccc2c(c1)N(C(=O)CCCl)c1ccccc1[S@]2=O,107% (inactive)
23,COc1ccc(CN2[C@@H](CC(=O)O)c3cc(F)ccc3S2(=O)=O)cc1,84% (inactive)
24,O=C(Cn1cnc2ccccc21)Nc1ccccc1-c1ccccc1,115% (inactive)
25,CCN(CC)CCCNC(=O)c1ccc2c(=O)n(Cc3ccc4c(c3)OCO4)c(=S)[nH]c2c1,144% (active)

row,Structure (SMILES),binding response (% of control)
1,Cc1cc(OCC(=O)Nc2c(C)n(C)n(-c3ccccc3)c2=O)ccc1[N+](=O)[O-],97% (inactive)
2,CCCN1CCN(C(=O)CCCNC(=O)c2ccc(Cl)cc2)CC1,100% (inactive)
3,C#CCNC(=O)[C@H](Cc1ccc(C(=O)c2ccccc2)cc1)NC(=O)OC(C)(C)C,101% (inactive)
4,O=C(Nc1ccccc1[N+](=O)[O-])C1C(c2ccccc2)=C1c1ccccc1,97% (inactive)
5,COCCCNC(=O)[C@H]1N2C(=O)c3ccccc3C2SC1(C)C (some centres not stated),103% (inactive)
6,CC(=O)Nc1ccc(C(=O)Nc2nc(-c3cc(C)n(Cc4ccccc4)c3C)cs2)cc1,107% (inactive)
7,C=C1CCN([C@@H](Cc2ccccc2)C(=O)N2CCOCC2)S(=O)(=O)c2ccccc21,107% (inactive)
8,Cc1ccccc1CN1C(=O)c2ccccc2Sc2ccc(C(=O)NCCCN3CCOCC3)cc21,110% (inactive)
9,O=C(c1ccco1)N1CCN(C(=S)Nc2cc(F)cc(F)c2)CC1,102% (inactive)
10,CC(C)OCCCNC(=O)C1CC(=O)N(C2CCCCCCC2)C1 (configuration not stated),100% (inactive)
11,CN(C)S(=O)(=O)c1ccc2oc(SCC(=O)Nc3ccccc3F)nc2c1,99% (inactive)
12,CCOc1ccccc1N1CCN(C(=S)Nc2ccc(S(N)(=O)=O)cc2)CC1,102% (inactive)
13,CCCCCc1c(C)nc(N2CCN(Cc3ccc4c(c3)OCO4)CC2)[nH]c1=O,97% (inactive)
14,COc1ccc(CNC(=O)C2CCN(S(C)(=O)=O)CC2)cc1,42% [inhibitor] (active)
15,O=C(Cc1cccs1)Nc1cccc(-c2nc3ccccc3[nH]2)c1,95% (inactive)
16,COc1ccc(CCOC(=O)CNC(=O)c2ccc(Cl)cc2Cl)cc1,86% (inactive)
17,CN1C(=O)/C(=C/c2ccc(C(=O)NC3CCCC3)cc2)Oc2ccccc21,99% (inactive)
18,Cc1cc(=O)[nH]c(SCc2cc(Cl)ccc2OC(F)F)n1,106% (inactive)
19,N#CCSc1nc(-c2ccccc2)nc2ccc(F)cc12,100% (inactive)
20,Cc1cccc(NC(=S)NCCc2ccc(Cl)cc2)c1C,106% (inactive)
21,CCCc1cc(=S)n2c([nH]c3ccccc32)c1C#N,-3% [inhibitor] (active)
22,CCN1CCN(CCNC(=O)c2ccc(/C=C3/Sc4ccccc4N(Cc4cccc(C)c4)C3=O)cc2)CC1,220% (active)
23,CCOC(=O)c1ccc(N2C(=O)CC(N3CCN(C(=O)c4ccccc4)CC3)C2=O)cc1 (configuration not stated),96% (inactive)
24,CC1CN(C(=O)CCC(=O)NC2CCN(Cc3ccccc3)CC2)c2ccccc2O1 (configuration not stated),107% (inactive)
25,Cc1ccc(-c2csc(NCCc3nc4cc(Cl)c(Cl)cc4n3CCOCCO)n2)cc1,105% (inactive)

row,Structure (SMILES),binding response (% of control)
1,CN(C)CCCN(C(=O)c1ccc(S(=O)(=O)N2CCCc3ccccc32)cc1)c1nc2ccc(F)cc2s1,232% (active)
2,CCOc1ccc(C(=O)NCCCN2CCCC2=O)cc1,112% (inactive)
3,CC(=O)[C@@]12O[C@@H]1C[C@H]1[C@@H]3CC[C@H]4C[C@@H](O)CC[C@]4(C)[C@H]3CC[C@@]12C,107% (inactive)
4,COC(=O)CN1C(=O)C(C)(C)Oc2ccc(C(=O)Nc3cccc(OC)c3)cc21,108% (inactive)
5,O=C(Nc1cccc(-c2nc3ccccc3[nH]2)c1)c1ccc(C(=O)Nc2cccc(-c3nc4ccccc4[nH]3)c2)cc1,63% [inhibitor] (active)
6,CCC(=C/c1sc2ccc3ccccc3c2[n+]1C)/C=C1\Sc2ccc3ccccc3c2N1C,9% [inhibitor] (active)
7,COc1cc(NC(=O)c2cccnc2SC)cc(OC)c1,101% (inactive)
8,Cc1cc(-c2ccc(C)c(S(=O)(=O)NCCCN(Cc3ccccc3)C(C)C)c2)on1,108% (inactive)
9,CN(CC1CCCO1)S(=O)(=O)c1ccc(C(=O)Nc2ccc(F)cc2)cc1 (configuration not stated),98% (inactive)
10,CN1C(=O)/C(=C\c2ccc(-c3ccccc3)o2)SC1=S,14% [inhibitor] (active)
11,CCOC(=O)c1ccc(N2C(=O)CC(N3CCC(C(=O)OCC)CC3)C2=O)cc1 (configuration not stated),105% (inactive)
12,O=C(OCc1cc(Cl)ccc1OC(F)F)c1cccnc1,281% (active)
13,COc1cc(NC(=O)CCS(=O)(=O)c2ccc3c(c2)oc(=O)n3C)cc(OC)c1,100% (inactive)
14,Cc1ccc(N(CCC(=O)O)S(=O)(=O)c2cccc(C(F)(F)F)c2)cc1,4% [inhibitor] (active)
15,CC(=O)c1cccc(NC(=O)CN2C(=O)c3cccnc3Oc3ccc(Cl)cc32)c1,68% [inhibitor] (active)
16,CN(C(=O)CC1C(=O)NCCN1Cc1ccc(F)cc1Cl)C1CCCCC1 (configuration not stated),101% (inactive)
17,CC1(c2nnc(-c3ccncc3)o2)CC(c2cccnc2)=NO1 (configuration not stated),105% (inactive)
18,Cc1ccc(-c2nc3ccccc3[nH]2)cc1NC(=O)c1sc2ccccc2c1Cl,98% (inactive)
19,COCCNC(=S)Nc1cc(S(=O)(=O)N2CCOCC2)ccc1N1CCCCC1,103% (inactive)
20,COC(=O)c1ccc(Nc2ncnc3sccc23)cc1,102% (inactive)
21,COc1cc2c(cc1OC)C(c1ccccc1Br)NC(=O)C2 (configuration not stated),103% (inactive)
22,Cc1cc(-c2csc(N)n2)c(C)n1Cc1ccccc1,89% (inactive)
